Activity calls are given as the source filed them.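 The calls were made as follows, unless noted: active = inhibition above 50%, about 3 SD of the validation set; inactive = the rest.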
Biological target: Integrin beta-1 (Homo sapiens) + Integrin alpha-4 (Homo sapiens) (UniProt P13612+P05556)
Assay: alpha4beta1 integrin LIBS antibody binding reduction – U937 cells, HUTS-21 mAb, flow cytometry, validation set, VLA-4 allosteric modulator project, pilot screen (AID 2674);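 also: antibody binding induced by the VLA-4 ligand LDV present at three times its Kd; 0% = LDV ligand with antibody and no compound and 100% = antibody without LDV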
Conditions: HUTS-21 LIBS mAb binding, at 6.7 µM, hits give high values, binding induced by LDV ligand

Integrin beta-1 (Homo sapiens) + Integrin alpha-4 (Homo sapiens), sequence (P05556 whole entry, looked up): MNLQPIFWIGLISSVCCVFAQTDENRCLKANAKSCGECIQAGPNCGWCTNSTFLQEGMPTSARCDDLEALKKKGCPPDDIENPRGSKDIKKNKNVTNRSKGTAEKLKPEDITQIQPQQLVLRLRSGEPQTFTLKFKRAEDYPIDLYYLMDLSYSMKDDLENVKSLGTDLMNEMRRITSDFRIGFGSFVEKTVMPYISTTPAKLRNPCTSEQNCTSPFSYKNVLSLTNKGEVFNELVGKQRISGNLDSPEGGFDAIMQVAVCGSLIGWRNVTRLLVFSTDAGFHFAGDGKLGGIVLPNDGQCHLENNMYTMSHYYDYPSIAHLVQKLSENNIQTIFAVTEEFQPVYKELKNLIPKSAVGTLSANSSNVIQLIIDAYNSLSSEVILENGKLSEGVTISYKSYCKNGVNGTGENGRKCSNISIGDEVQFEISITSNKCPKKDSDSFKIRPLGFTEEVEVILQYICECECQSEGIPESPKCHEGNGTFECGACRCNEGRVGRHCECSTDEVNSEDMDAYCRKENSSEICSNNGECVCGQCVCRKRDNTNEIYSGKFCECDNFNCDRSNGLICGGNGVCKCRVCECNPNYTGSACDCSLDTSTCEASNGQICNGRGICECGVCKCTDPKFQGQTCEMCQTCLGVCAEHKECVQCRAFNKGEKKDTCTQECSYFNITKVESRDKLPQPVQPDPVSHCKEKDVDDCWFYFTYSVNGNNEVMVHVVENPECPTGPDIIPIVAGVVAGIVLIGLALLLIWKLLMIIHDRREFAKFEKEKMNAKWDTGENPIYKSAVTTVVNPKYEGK
Integrin beta-1 (Homo sapiens) + Integrin alpha-4 (Homo sapiens), sequence (P13612 whole entry, looked up): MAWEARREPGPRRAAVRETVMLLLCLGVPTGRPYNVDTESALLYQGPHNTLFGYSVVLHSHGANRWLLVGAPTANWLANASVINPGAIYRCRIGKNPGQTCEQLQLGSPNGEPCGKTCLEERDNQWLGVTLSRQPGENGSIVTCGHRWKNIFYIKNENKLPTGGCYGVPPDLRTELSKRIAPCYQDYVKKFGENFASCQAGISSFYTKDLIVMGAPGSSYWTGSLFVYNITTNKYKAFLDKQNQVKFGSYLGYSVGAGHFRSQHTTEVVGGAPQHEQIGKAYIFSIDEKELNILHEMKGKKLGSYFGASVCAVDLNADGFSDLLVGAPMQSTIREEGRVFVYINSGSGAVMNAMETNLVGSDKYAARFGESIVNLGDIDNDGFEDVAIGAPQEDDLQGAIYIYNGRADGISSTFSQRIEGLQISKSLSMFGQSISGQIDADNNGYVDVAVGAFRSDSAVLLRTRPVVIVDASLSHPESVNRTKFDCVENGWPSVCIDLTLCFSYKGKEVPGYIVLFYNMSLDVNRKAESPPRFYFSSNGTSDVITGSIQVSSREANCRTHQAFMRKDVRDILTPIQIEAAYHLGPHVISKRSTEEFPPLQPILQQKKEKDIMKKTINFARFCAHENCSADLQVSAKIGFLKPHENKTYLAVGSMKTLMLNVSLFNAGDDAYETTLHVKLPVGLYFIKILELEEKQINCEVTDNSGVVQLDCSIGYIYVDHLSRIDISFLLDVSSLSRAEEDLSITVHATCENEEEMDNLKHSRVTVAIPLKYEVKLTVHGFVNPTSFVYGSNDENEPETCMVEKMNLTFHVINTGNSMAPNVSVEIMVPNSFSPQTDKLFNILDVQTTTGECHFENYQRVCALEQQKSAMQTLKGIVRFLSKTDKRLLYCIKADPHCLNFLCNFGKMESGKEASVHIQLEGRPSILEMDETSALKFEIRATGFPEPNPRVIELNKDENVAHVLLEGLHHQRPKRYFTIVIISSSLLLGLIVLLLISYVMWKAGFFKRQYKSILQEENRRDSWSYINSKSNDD

inhibition, inactive:
Cc1oc2cc(O)cc(O)c2c(=O)c1-c1ccc2c(c1)OCCCO2 14.6%
O=C(c1ccco1)N1CCCN(Cc2nc(-c3ccc4c(c3)OCO4)no2)CC1 -0.45%
COc1ccc2nc(S(=O)Cc3ncc(C)c(OC)c3C)[nH]c2c1 (stereo not given) -13.2%
CSCCC(NC(C)=O)C(=O)Oc1ccc2c3c(c(=O)oc2c1)CCCC3 (stereo not given) 3.7%
CCOC(=O)C1NN=C(C(=O)c2ccccc2)C1c1ccc(Cl)cc1 (stereo not given) 9.63%
CSCCC(NC(=O)OC(C)(C)C)C(=O)Oc1ccc2c(=O)c(-c3ccc4c(c3)OCCO4)coc2c1 (stereo not given) -1.79%
COc1cc2c(cc1OC)/C(=C/c1ccc(Cl)cc1)C(=O)OC2 -7.12%
COc1ccc(-c2coc3c(CN4CCOCC4)c(O)ccc3c2=O)cc1 -5.11%
OCCC1CN(Cc2ccccc2-c2ccco2)CCN1C1CCCC1 (stereo not given) 12.5%
O=C(O)C1CCN(C(=O)COc2ccc3c4c(c(=O)oc3c2)CCC4)CC1 6.55%
Cc1ccc(C(=O)NCCNC(=O)c2ccccc2)cc1 13.4%
CC(=O)OCC(=O)[C@@]1(O)CC[C@H]2[C@@H]3CCC4=CC(=O)C=C[C@]4(C)[C@H]3[C@@H](O)C[C@@]21C 9.37%
CCCc1cc(C(N)=S)ccn1 0.94%
Cc1ccc(Cl)c(Nc2ccccc2C(=O)O)c1Cl 2.29%
COc1ccccc1/C=C/C(=O)OCCN1CCOCC1 -8.09%
Fc1ccc(-c2cc(-c3ccccc3)nc(-n3cccn3)n2)cc1 6.85%
O=c1c(-c2ccccc2)c(O)c2cccc3c2n1CCC3 1.44%
COc1cc(CC(=O)NCCc2ccc(S(N)(=O)=O)cc2)cc(OC)c1OC 1.44%
CN(C)CCC(c1ccc(Cl)cc1)c1ccccn1 (stereo not given) -7.12%
Cc1ccc2nc(N=C(N)N)nc(C)c2c1 -13.2%
CCn1c(N2CCN(CC(=O)c3c(C)n(C)c4ccc(OC)cc34)CC2)nc2c1c(=O)[nH]c(=O)n2C -18.1%
CC1(c2ccccc2)CC(C)(C)N2C(=O)C(=O)c3cccc1c32 (stereo not given) -7.25%
O=C(COc1cc(O)c2c(=O)c3ccccc3oc2c1)OCc1ccccc1 -3.57%
C[N+](C)(C)CCOP(=O)([O-])OC[C@H](O)CO -3.77%
O=C(/C=C/Sc1ccccc1)c1ccccc1 -15%
O=C1Cc2ccccc2C(c2ccccc2)N1 (stereo not given) -19.1%
Cc1ccc(NC(=O)CSc2nc(O)c(Cc3ccccc3)c(=O)n2-c2ccccc2)cc1 -6.68%
COCCn1c(SCCOc2ccccc2)nc2ccccc2c1=O 6.95%
CC(=O)Oc1ccc2c(=O)c(Oc3ccccc3[N+](=O)[O-])coc2c1 -0.33%
CCc1c(C(C)=O)oc2ccc3c(C)cc(=O)oc3c12 -13.9%
COc1ccc(-c2[nH]ncc2CN(C)C(C)c2ccon2)c(OC)c1 (stereo not given) 10.3%
Cc1c(O)c(=O)ccn1C 6.46%
COc1ccc2cc(C(=O)Nc3ccc(S(N)(=O)=O)cc3)sc(=O)c2c1OC 3.55%
Cc1cnc(NC(=O)C2=C(O)c3ccccc3S(=O)(=O)N2C)s1 -6.68%
O=C(O)c1ccc(N2C(=O)/C(=C\c3ccccc3)N=C2c2ccccc2)cc1 -5.11%
O=C(CCC(=O)NCCO)NCCO -1.12%
CC(=O)O[C@H]1C[C@@]2(C)[C@@H](C[C@@H](O)[C@H]3[C@@]4(C)CC[C@@H](O)[C@@H](C)C4CC[C@@]32C)/C1=C(\CCC=C(C)C)C(=O)O (stereo not given in full) 11.7%
O=C(c1cc2cc(Br)ccc2o1)N1CCCC1 -5.11%
CCOc1ccc2nc(NC(=O)NC3CCCCC3)sc2c1 -1.09%
O=C(/C=C/c1c[nH]c2ccccc12)c1cccc2ccccc12 -72.8%

System: not listed separately
Assay: calorie-restriction mimetic ROS inhibitors, yeast – validation compound set, pilot screen (AID 2706;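 active = superoxide response below 65% of plate, a cut near 3 SD across the whole screen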;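 also: yeast exposed to compound for one week at 30 degrees C before staining; 100% = mean of all compound wells on the same plate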)
Conditions: S. cerevisiae aging, superoxide DHE fluorescence; at 10 µM; hits give low values

Superoxide response (% of plate), inactive:
Cc1oc2cc(O)cc(O)c2c(=O)c1-c1ccc2c(c1)OCCCO2 100%
O=C(c1ccco1)N1CCCN(Cc2nc(-c3ccc4c(c3)OCO4)no2)CC1 102%
COc1ccc2nc(S(=O)Cc3ncc(C)c(OC)c3C)[nH]c2c1 (stereo not given) 84.9%
CSCCC(NC(C)=O)C(=O)Oc1ccc2c3c(c(=O)oc2c1)CCCC3 (stereo not given) 102%
CCOC(=O)C1NN=C(C(=O)c2ccccc2)C1c1ccc(Cl)cc1 (stereo not given) 106%
CSCCC(NC(=O)OC(C)(C)C)C(=O)Oc1ccc2c(=O)c(-c3ccc4c(c3)OCCO4)coc2c1 (stereo not given) 99.7%
COc1cc2c(cc1OC)/C(=C/c1ccc(Cl)cc1)C(=O)OC2 95.8%
COc1ccc(-c2coc3c(CN4CCOCC4)c(O)ccc3c2=O)cc1 103%
OCCC1CN(Cc2ccccc2-c2ccco2)CCN1C1CCCC1 (stereo not given) 95%
O=C(O)C1CCN(C(=O)COc2ccc3c4c(c(=O)oc3c2)CCC4)CC1 105%
Cc1ccc(C(=O)NCCNC(=O)c2ccccc2)cc1 102%
CC(=O)OCC(=O)[C@@]1(O)CC[C@H]2[C@@H]3CCC4=CC(=O)C=C[C@]4(C)[C@H]3[C@@H](O)C[C@@]21C 97%
CCCc1cc(C(N)=S)ccn1 97%
Cc1ccc(Cl)c(Nc2ccccc2C(=O)O)c1Cl 95.2%
COc1ccccc1/C=C/C(=O)OCCN1CCOCC1 126%
Fc1ccc(-c2cc(-c3ccccc3)nc(-n3cccn3)n2)cc1 92%
O=c1c(-c2ccccc2)c(O)c2cccc3c2n1CCC3 108%
COc1cc(CC(=O)NCCc2ccc(S(N)(=O)=O)cc2)cc(OC)c1OC 95.2%
CN(C)CCC(c1ccc(Cl)cc1)c1ccccn1 (stereo not given) 94%
Cc1ccc2nc(N=C(N)N)nc(C)c2c1 91.5%
CCn1c(N2CCN(CC(=O)c3c(C)n(C)c4ccc(OC)cc34)CC2)nc2c1c(=O)[nH]c(=O)n2C 100%
CC1(c2ccccc2)CC(C)(C)N2C(=O)C(=O)c3cccc1c32 (stereo not given) 109%
O=C(COc1cc(O)c2c(=O)c3ccccc3oc2c1)OCc1ccccc1 101%
C[N+](C)(C)CCOP(=O)([O-])OC[C@H](O)CO 94.8%
O=C(/C=C/Sc1ccccc1)c1ccccc1 109%
O=C1Cc2ccccc2C(c2ccccc2)N1 (stereo not given) 112%
Cc1ccc(NC(=O)CSc2nc(O)c(Cc3ccccc3)c(=O)n2-c2ccccc2)cc1 95.4%
COCCn1c(SCCOc2ccccc2)nc2ccccc2c1=O 104%
CC(=O)Oc1ccc2c(=O)c(Oc3ccccc3[N+](=O)[O-])coc2c1 121%
CCc1c(C(C)=O)oc2ccc3c(C)cc(=O)oc3c12 92.5%
COc1ccc(-c2[nH]ncc2CN(C)C(C)c2ccon2)c(OC)c1 (stereo not given) 99.7%
Cc1c(O)c(=O)ccn1C 99.1%
COc1ccc2cc(C(=O)Nc3ccc(S(N)(=O)=O)cc3)sc(=O)c2c1OC 101%
Cc1cnc(NC(=O)C2=C(O)c3ccccc3S(=O)(=O)N2C)s1 109%
O=C(O)c1ccc(N2C(=O)/C(=C\c3ccccc3)N=C2c2ccccc2)cc1 111%
O=C(CCC(=O)NCCO)NCCO 95.4%
CC(=O)O[C@H]1C[C@@]2(C)[C@@H](C[C@@H](O)[C@H]3[C@@]4(C)CC[C@@H](O)[C@@H](C)C4CC[C@@]32C)/C1=C(\CCC=C(C)C)C(=O)O (stereo not given in full) 116%
O=C(c1cc2cc(Br)ccc2o1)N1CCCC1 93.6%
CCOc1ccc2nc(NC(=O)NC3CCCCC3)sc2c1 89.5%
O=C(/C=C/c1c[nH]c2ccccc12)c1cccc2ccccc12 94%
